These results are taken from PubChem BioAssay (NCI).

Several values for one entry are separate records, joined by “and”; a condition that tells them apart may be missing. Equal entries are not always repeated. Compounds without any hit were thinned out: in the full panel of roughly 83,000, 20% have a hit.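 Method: cells in 96-well plates; compound added at one concentration; 48 h incubation; percent growth measured; values under 10 scored active.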 Values without a mark were called inactive. Activity calls are given as the source filed them.

The assay has as its system NCI-H322M lung. Description: NCI-60 one-dose screen, 48 h (100 = growth as untreated, 0 = no growth, -100 = all killed). The following applies: 10 µM. As for the experimental part: Growth inhibition of the NCI-H322M human Non-Small Cell Lung tumor cell line is measured as a screen for anti-cancer activity. Cells are grown in 96 well plates and exposed to the test compound for 48 hours. Compounds are tested at a single concentration, which is 10^-5 M for most compounds. The reported endpoint is percent growth (GI% or GIPRCNT), where numbers from 0 - 100% represent growth inhibition, and numbers from -100% - 0 represent cell death. For example, a value of 40 represents 60% growth inhibition. A value of 0 means no net growth occurred over the course of the experiment. A value of -40 indicates 40% of cells at the beginning of the experiment died by the end of the experiment. A value of -100 means all cells are dead at the end of the experiment.
NCI-60 Human Tumor Cell Lines Screen was performed using the standard one-dose NCI protocol, which is described in more detail at https://dtp.cancer.gov/discovery_development/nci-60/default.htm.
Compounds with GIPRCNT values below 10 were considered active. Activity score was based on GIPRCNT using the following formula: […]
Score is 0 for GIPRCNT values of 100 or above, 50 for GIPRCNT values of 0, and 100 for GIPRCNT values of -100.
In the case of `[Cl][Hg][c]1ccc(Cl)s1`, the growth was 91.3%.
Consider `O=[N+]([O-])/C=C/c1ccc([N+](=O)[O-])cc1`, for which the growth was 90.4% and 92.5%.
`Cc1cc([N+](=O)[O-])c2ccccc2[n+]1[O-]`: the growth was -15.3% (active) and -45.7% (active).
The figure for `COc1ccccc1[As]=[As]c1ccccc1OC` (stereo not given) is -80.8% (active); for `CC(Cc1ccc2c(c1)OCO2)NN` (stereo not given) it is 99.5%.
The figure for `COC(=O)C1C(O)C(C)C(O)C(C)/C=C\C=C(C)C(=O)Nc2c(C)c(OC(C)=O)c3c(c2O)C(=O)C(C)=C2OCOC(=C23)C(C)=CC(C)(O)C(O)C(C)C1O` (stereo not given) is 106%.
With `CC(=O)Nc1c2sscc-2n(C)c1=O`, the growth was -100% (active).
The figure for `C=NCC#N` is 107% and 118%.
The same measure for `COc1ccc2c(ccc3oc([N+](=O)[O-])cc32)c1`: -10.7% (active).
The same measure for `O=[N+]([O-])c1ccc(Br)c([N+](=O)[O-])c1`: 115%.
Turning to `O=[P+](O)c1ccccc1`, the growth was 149%.
In the case of `O=[N+]([O-])/C=C/c1ccc(Cl)cc1[N+](=O)[O-]`, the growth is 96.6%.
The figure for `NC(=O)c1cc([N+](=O)[O-])c(Cl)c([N+](=O)[O-])c1Cl` is 98.3%; for `Cc1ccc(NC(=O)CBr)cc1` it is 99.4%; for `[Cl][Hg][c]1ccc2ccccc2c1` it is -53.1% (active).
The same measure for `Oc1c(I)cc(I)cc1I`: 110%; for `C[C@@H]1C[C@@H]([C@H](O)CC2CC(=O)NC(=O)C2)C(=O)[C@@H](C)C1`: 2.7% (active).
The figure for `O=[N+]([O-])/C=C\c1ccc2c(c1)OCO2` is 113%; for `Oc1c(Cl)cc(Cl)c2ccccc12.[Cu+2]` it is 92.1%.
For the molecule `COc1cc(/C=C(/C)[N+](=O)[O-])ccc1O`, the growth was 66.7% and 91.5%.
The figure for `NC(Cc1ccccc1)c1ccccc1` (stereo not given) is 102% and 103%; for `COc1ccc(/C=C\[N+](=O)[O-])cc1OC` it is 129% and 90.2%.
The figure for `COC(C(=O)C(O)C(C)O)C1Cc2cc3cc(OC4CC(OC(C)=O)C(OC5CC(O)C(OC)C(C)O5)C(C)O4)cc(O)c3c(O)c2C(=O)C1OC1CC(OC2CC(OC3CC(C)(O)C(OC(=O)C(C)C)C(C)O3)C(O)C(C)O2)C(O)C(C)O1` (stereo not given) is 7.22% (active).
The same measure for `COc1cc2c(cc1OC)C13CCN4CC5=CCOC6CC(=O)N2C1C6C5CC43` (stereo not given): 118% and 144%.
As to `COc1cc(/C=C/[N+](=O)[O-])cc(OC)c1OC`, the growth was 36.1%.
With `C[CH2][Hg][S]c1ccccc1C(=O)O`, the growth is 66.2%.
Consider `[O-][n+]1ccccc1S`, for which the growth is 64.1%.
Turning to `CCOP(=O)(OCC)C(O)c1ccccc1Cl` (stereo not given), the growth was 93.8%.
Regarding `NNc1ccccc1`, the growth is 114%.
Turning to `CC1CCC2(OC1)OC1C(O)C3C4CCC5CC(OC6OC(CO)C(OC7OC(CO)C(O)C(OC8OCC(O)C(O)C8O)C7OC7OC(CO)C(O)C(OC8OC(CO)C(O)C(O)C8O)C7O)C(O)C6O)C(O)CC5(C)C4CCC3(C)C1C2C` (stereo not given), the growth is 13.2%.
As to `COc1ccc(/C=C(\C)[N+](=O)[O-])cc1OC`, the growth is 64.9%.
The figure for `COC12C(COC(N)=O)C3=C(C(=O)C(C)=C(N)C3=O)N1CC1C2N1C` (stereo not given) is 30%.
The same measure for `CC/C(=C/c1ccc(OC)cc1OC)[N+](=O)[O-]`: 90.3%.
Regarding `Cc1ccc(C(=O)C2C(c3ccccc3)N2C2CCCCC2)cc1` (stereo not given), the growth is 107%.
For `Cn1c(O)c(N=O)c(=O)n(C)c1=O`, the growth is 97.1% and 101%.
On to `[Cl][Sn]([c]1ccccc1)([c]1ccccc1)[c]1ccccc1`, for which the growth was -89.5% (active).
The same measure for `C/C(=C\c1ccc(Cl)c(Cl)c1)[N+](=O)[O-]`: 94.6% and 100%; for `ClCc1ccc2ccccc2n1`: 100%; for `O=[N+]([O-])c1cc[n+]([O-])c2ccccc12`: -18.3% (active).
On to `O=C1C(=O)c2ccccc2-c2ccccc21`, for which the growth is 101%.
